Laboratory results: PubChem BioAssay AID624256 (NMMLSC, 2012)
Hit rate of the full screen: of about 360,000 compounds, about 3,700 (1%) were called active. About 2% were inconclusive and are not listed.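 How the source made its calls: active means normalized GFP-positive differentiation at or above the plate's own cutoff, the solvent-only control mean plus 3 SD; inconclusive means no clear call, values can overlap the other calls; inactive means the rest.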 Only a selection was taken, and actives are over-represented in it overall.

Experiment: induction of myeloid progenitor differentiation, primary screen, cell-based, flow cytometry, MLPCN library (AID 624256);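 on GFP+ MAC1+ double positive: cells exposed to compound for four days before flow analysis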;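 on normalized GFP-positive differentiation: cells exposed to compound for four days before flow analysis; 0% = DMSO wells and 100% = fulvestrant positive control at 5 µM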
Settings: ER-HoxA9 myeloid progenitors, lysozyme-GFP differentiation, at 10 µM; GFP+ MAC1+ double positive: measured here: differentiation confirmed by MAC1 staining, stronger effect = higher value; normalized GFP-positive differentiation: stronger effect = higher value

SMILES | GFP+ MAC1+ double positive | outcome | normalized GFP-positive differentiation
Cc1sc2ccccc2c1CNC[C@H]1O[C@@H](n2ccc(=O)[nH]c2=O)[C@H](O)[C@@H]1O | 1.3% | inactive | 
COc1ccccc1C(=O)N/C(=C/c1ccco1)C(=O)Nc1ccc(C(=O)O)cc1 | 1.5% | inactive | 
Cc1cc(NC(C)C)n2c(nc3ccccc32)c1C#N | 1% | inactive | 
CSCCC(NS(=O)(=O)/C=C/c1ccccc1)C(=O)N1CCC(C)CC1 (configuration not stated) | 1% | inactive | 
Cc1ccc(COc2ccc(/C=N/NC(=O)CN3CCCCC3)cc2)cc1 | 0.2% | inactive | 
Cc1ccccc1-c1csc(C(O)c2cccc(Cl)c2)n1 (configuration not stated) | 0.8% | inactive | 
NC(Cc1ccc(F)cc1)c1csc(Nc2nncc3ccccc23)n1 (configuration not stated) | 0.8% | inactive | 
O=C(N/N=C/c1ccccc1O)C1CCCC1 | 0.3% | inactive | 
CC(C)c1cccc(C(C)C)c1Nc1cn[nH]c1 | 0.2% | inactive | 
N#CCCN(C(=O)COC(=O)c1ccc2c(c1)OCCO2)c1ccccc1 | 0.7% | inactive | 
C[C@H](NC(=O)c1nc[nH]c1C(=O)NCC(=O)OC(C)(C)C)C(=O)OCc1ccccc1 | 0.8% | inactive | 
NC(c1csc(NC(=O)Nc2ccccc2Oc2ccccc2)n1)c1ccccc1Cl (configuration not stated) | 0.8% | inactive | 
COc1ccc(C(=O)C(OP(=O)(OC)OC)c2ccccc2OC)cc1 (configuration not stated) | 2% | inactive | 
CCCCC[C@H](C)N1C[C@@H](COCc2ccccc2)Oc2cc(N3CC[C@@H](N(C)C)C3)ccc2S1(=O)=O | 1.2% | inactive | 
CN(C)c1nccc(NCc2ccccc2)c1C#N | 0.2% | inactive | 
CCCOc1ccc(C2=CSC3=NCCN23)cc1Cl | 0.8% | inactive | 
CCCCc1c(-c2ccc(Cl)cc2)ncn1CCc1ccccc1OC | 2.2% | inactive | 
Cc1ccc(-c2csc(NC(=O)C3=COCCO3)n2)cc1C | 0% | inactive | 
CC(OC(=O)CCCc1c[nH]c2ccccc12)C(=O)Nc1ccc(S(N)(=O)=O)cc1 (configuration not stated) | 0.5% | inactive | 
O=c1c2ccccc2oc2nc3n(c(=O)c12)CCCS3 | 7.5% | inactive | 
Cc1ccc(Nc2nc(Cl)c(C=O)s2)cc1 | 1.3% |  | 146% (active)
CC(=O)N1Cc2cc(C(=O)NCc3cccc(F)c3)nc(-c3cccc(C4=CCCCC4)c3)c2[C@H]1CCO | 1.2% | inactive | 

SMILES | GFP+ MAC1+ double positive | outcome | normalized GFP-positive differentiation
CC(C)NC(=O)N1Cc2cc(C(=O)NCC(F)(F)F)nc(-c3cccc(-c4cc5ccccc5o4)c3)c2[C@@H]1CCO | 1.5% | inactive | 
CC1(C)OC(=O)C2=C(C[C@@H](C3CC3)O[C@H]2c2ccc(Cl)cc2)O1 | 1.4% | inactive | 
CCOC(=O)CC(=O)CSc1nc(-c2ccccc2)cc(-c2ccc(Cl)cc2)c1C#N | 26.9% |  | 14.9% (active)
CCc1nc2c(OCCOc3ccccc3)cccn2c1N(C)C(=O)c1ccc(OC)cc1 | 0.8% | inactive | 
O=C1Nc2ccccc2-n2nnnc2C1N1CCN(c2cccc(C(F)(F)F)n2)CC1 (configuration not stated) | 1.4% | inactive | 
COc1ccc(CCNC(=O)/C(C#N)=C2\N=C(NC(=O)c3cccs3)c3ccccc32)cc1 | 0.9% |  | 28.9% (active)
CCC(c1nc2ccccc2[nH]1)n1c(=O)c(-c2cccs2)nc2ccccc21 (configuration not stated) | 2.5% | inactive | 
CCOC(=O)c1c(-c2ccc(C)cc2)csc1/N=C(\C)C1=C(O)c2ccccc2C1=O | 10.3% |  | 142% (active)
CC(=O)Nc1cccc(-c2cc(NC=O)c3ncc(-c4ccc(F)c(Cl)c4)n3c2)c1 | 1.3% | inactive | 
O=C(/C=C/[C@H]1O[C@@H](n2ccc(=O)[nH]c2=O)[C@H](O)[C@@H]1O)NCc1ccccn1 | 1.5% | inactive | 
Cc1ccc(C(=O)NNC(=O)c2ccncc2)cc1S(=O)(=O)N1CCCCC1 | 0.5% | inactive | 
CCOc1ccc(CCN2C(=S)N([C@@H](CC(C)C)CN3CCC[C@@H]3CN3C(=S)NC[C@@H]3Cc3ccc(O)cc3)C[C@@H]2Cc2ccc(O)cc2)cc1 | 0.7% | inactive | 
CC(C)c1nc(SCC(=O)Nc2cccc(C(=O)O)c2)c2c3c(sc2n1)CCCC3 | 1.4% | inactive | 
OCCC#Cc1ccc(N2C(c3ccsc3)=Cc3ccc(F)cc3C2c2c[nH]c3ccccc23)cc1 (configuration not stated) | 2% |  | 16.8% (active)
O=C1NC[C@H](CCCCN2C[C@H](Cc3ccc(O)cc3)N(CC3CCCCC3)C(=O)C2=O)N(CCc2ccccc2)C1=O | 0.6% | inactive | 
CN(C)CCNC(=O)/C(=C/c1cccc([N+](=O)[O-])c1)NC(=O)c1ccccc1 | 0.5% | inactive | 
O=C(Nc1cccc(C(F)(F)F)c1)c1ccc(N2CCNCC2)c([N+](=O)[O-])c1 | 0.4% | inactive | 
COC(=O)C[C@@H]1C=C[C@@H](NC(=O)c2ccc3c(c2)OCO3)[C@@H](CO)O1 | 3.1% | inactive | 
CCOC(=O)c1cc2cc(OC)ccc2n1C1CCN(C)CC1 | 0.3% | inactive | 
CC#CC[N+](C)(C)CCCCCC | 1.6% |  | 19.3% (active)
COc1ccc(N2c3ccccc3CN(Cc3ccccc3)[C@@H](C)[C@H]2Cc2ccc(-c3ccccc3)cc2)cc1 | 3% | inactive | 
CC(C)CNC(=O)C1(C)CCCN1C(=O)CSc1ccccc1 (configuration not stated) | 1.4% | inactive | 

SMILES | GFP+ MAC1+ double positive | outcome | normalized GFP-positive differentiation
O=C(/C=C/c1ccccc1[N+](=O)[O-])OCC(=O)N1CCCC1 | 0.4% | inactive | 
CC(OC(=O)c1ccc(Cl)cc1O)C(=O)NCCC1=CCCCC1 (configuration not stated) | 0.3% | inactive | 
CN1OC[C@@H]2CN(C(=O)C(C)(C)C)[C@H](c3ccc(-n4ccnc4)cc3)C[C@@H]21 | 0.2% | inactive | 
CCOc1ncccc1C(=O)NCCc1ccc(OC)cc1 | 0.2% | inactive | 
CC1CCN(C(=O)c2ccc(S(=O)(=O)Cc3cc(F)ccc3F)c([N+](=O)[O-])c2)CC1 | 1% |  | 43.9% (active)
Cc1ccc2c(Cl)c(C(=O)NCCCn3ccnc3)sc2c1 | 0.5% | inactive | 
Cc1nc2c(OCc3ccc(Cl)cc3)cccn2c1N(C)Cc1cccs1 | 0.4% | inactive | 
CC(=O)Nc1cncc(-c2ccccc2CO)n1 | 0.4% | inactive | 
COc1ccc(CNC(=O)[C@H](Cc2c[nH]c3ccccc23)NC(C)=O)cc1OC | 0.3% | inactive | 
CCOc1nc(-c2ccc(OC)cc2)ccc1-c1noc(-c2cc(OC)c(OC)c(OC)c2)n1 | 26.5% |  | 69% (active)
Cc1ccc(C(NC(=O)C2CCN(CCOc3ccc(Cl)cc3Cl)CC2)c2ccccn2)cc1 (configuration not stated) | 1.4% | inactive | 
Cc1ccc(Nc2cc(C)nc3c(C)ccc([N+](=O)[O-])c23)cc1 | 8.4% |  | 156% (active)
CCOC(=O)c1c(-c2ccccc2)oc2cc(Br)c(O)c(C=O)c12 | 0.5% | inactive | 
Fc1ccc(-c2ccc(NCCN3CCOCC3)nn2)cc1 | 0.2% | inactive | 
CSc1ncccc1C(=O)Nc1ccc2c(c1)OCO2 | 1% | inactive | 
CCCCCc1c(-c2cccc(Br)c2)ncn1CCc1ccccc1OC | 1% | inactive | 
COc1ccc(N(CCC#N)S(=O)(=O)c2ccc(Cl)cc2)cc1 | 6.2% |  | 17% (active)
COc1ccc(-c2[nH][nH]c(=O)c2NC(=O)c2ccc([N+](=O)[O-])cc2)cc1 | 0.8% | inactive | 
N#CC1=C(N)Oc2c(sc3ccccc23)C1c1ccco1 (configuration not stated) | 2.5% |  | 197% (active)
O=C(NC1C2CC3CC(C2)CC1C3)c1ccc(N2CCNCC2)c([N+](=O)[O-])c1 (configuration not stated) | 0.8% |  | 16.7% (active)
CCN(CC)S(=O)(=O)c1ccc(N2CCOCC2)c(NC(=O)c2ccc(=O)n(C)n2)c1 | 0.1% | inactive | 
CC12CCC(=O)C=C1CCC1C2C(O)CC2(C)C1CCC2(O)C(O)CO (configuration not stated) | 1.1% | inactive | 

SMILES | GFP+ MAC1+ double positive | outcome | normalized GFP-positive differentiation
O=C(CN1C(=O)CSC1=O)N1CCCC(Nc2ccc(F)cc2)C1 (configuration not stated) | 0.7% | inactive | 
O=C(c1ccc(C(F)(F)F)cc1)N1CCC(=O)N([C@H](COCc2ccccc2)Cc2ccccc2)CC1 | 0.6% | inactive | 
O=[N+]([O-])c1ccc(CN2CC(N3CC=CC3)CS2(=O)=O)cc1 (configuration not stated) | 0.8% | inactive | 
CC(C)OC(=O)C(C#N)c1nc2ccccc2nc1N1CCN(Cc2ccccc2)CC1 (configuration not stated) | 0.7% |  | 12.1% (active)
Cc1ccc(S(=O)(=O)NCCSC(C)(C)C)cc1 | 5.2% |  | 17.8% (active)
COc1cccc(OC)c1C(=O)NC(=S)NCc1ccco1 | 0.3% | inactive | 
Cc1nn(-c2cc(Cl)ccc2N)c(=O)c2ccccc12 | 7.4% |  | 51.3% (active)
Cc1cc(C)n2c(Nc3c(C)cccc3C)c(CCc3ccccc3)nc2n1 | 0.8% | inactive | 
COc1ccc(-c2csc3ncnc(N4CCN(S(=O)(=O)c5ccccc5C#N)CC4)c23)cc1 | 1.7% | inactive | 
CCCCNC(=O)C[C@@H]1C[C@@]2(C(=O)OC)CC(C)(C)CC=C2N(Cc2ccco2)C1=O | 2.1% | inactive | 
N#CCC(=O)NC(=O)NCC1CC1 | 1.2% | inactive | 
COc1cccc(-c2ccc3c(c2)N(Cc2ccccc2OC)C(=O)C(C)S3)c1 (configuration not stated) | 0.8% | inactive | 
CCOc1ccc(CCN2C(=O)C(=O)N([C@@H](CC(C)C)CN3CCC[C@H]3CN3C(=O)C(=O)NC[C@@H]3Cc3ccccc3)C[C@@H]2CC(C)C)cc1 | 1.6% | inactive | 
c1ccc(COc2nsnc2N2CCOCC2)cc1 | 2.7% | inactive | 
NNC(=O)c1ccc(COCC(F)(F)C(F)F)cc1 | 0.4% | inactive | 
CCN(CC)C(=O)C1CCCN(Cc2cccc(Cl)c2)C1 (configuration not stated) | 1% | inactive | 
O=C(CCC(=O)Nc1ccccc1)N/N=C/c1ccccc1F | 0.1% | inactive | 
O=C(N/N=C/c1ccccc1O)/C(=C/c1ccccc1)CCO | 4.1% |  | 31.5% (active)
CCN1CC(CN(C)Cc2nc(-c3ccc(Cl)cc3)no2)CC1=O (configuration not stated) | 0.3% | inactive | 
COc1ccc(N(Cc2cc3ccc(C)cc3[nH]c2=O)S(=O)(=O)c2ccccc2)cc1 | 9.4% |  | 37.5% (active)
